HSV replic up – HSV replication enhancement. maximum fold increase. AID 1956. 0.005% of 220,000 active. HSV replication augmentation in cells, fold increase; in the data active = maximum fold increase above about 1.5; tested in PC3 cells
p-CIP stab down – compounds decreasing mouse p/CIP protein stability | Q05BA5 | F442A p/CIP-EGFP cells, EGFP fluorescence, 16 h | decrease of EGFP signal, % at 10 µM | 0.01% of 290,000 active | AID 1984;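 active = EGFP signal decrease of at least 30% at 10 µM or well 3 SD below plate mean, unless failing retest; inactive = the rest, including hits failing retest or dose response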
V-ATPase pHluor – regulators of yeast V-ATPase proton transport; 0.37% of 350,000 active; S. cerevisiae, pHLuorin cytosolic pH fluorescence; AID 504577; response, % at 10 µM; in the data active = response mostly above about 7.3%, no sharp cut-off; inactive = mostly below about 5.4%; also: actives read high
CR mimetic SO – caloric restriction mimetics inhibiting age-related superoxide in yeast. S. cerevisiae aged cells, superoxide DHE fluorescence; hits give low values. superoxide response (% of plate mean), % at 10 µM. 0.18% of 330,000 active. AID 2690;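 active = superoxide response under a set limit, about three screen SD below normal, cut at about 65% in these data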;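 also: yeast aged for seven days with compound at 30 °C before DHE staining; 100% = average MFI of all compound-treated wells on the plate with controls excluded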
MIN6 prolif – MIN6 beta-cell proliferation induction. MIN6 cells proliferation, ATPlite luminescence, 48 h; cells starved in 0.2% serum; 100% = growth in 10% serum. proliferation, % at 10 µM. 0.29% of 330,000 active;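 active = compounds whose signal lies at least 3.5 SD above the mean of all wells on their plate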;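 also: 0% = DMSO-treated cells in low-serum medium and 100% = 10% serum control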
H9c2 protect – myocardial damage modulation in H9c2 cells. H9c2 cardiomyocytes, H2O2 injury protection, ATPLite, 2 h. protection from H2O2 cell death, % at 20 µM. 0.63% of 360,000 active. AID 588492;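 active = compounds giving at least 50% protection of heart cells from peroxide-induced death in the single-dose screen, raw or plate-pattern-corrected value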;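 also: 0% = DMSO wells with peroxide and 100% = DMSO wells without peroxide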
* = called active by the depositor; i = inactive; . = not tested or not shown. The list is not random: actives were taken first. Their share in the collection is about 1.4%.

SMILES	HSV replic up	p-CIP stab down	V-ATPase pHluor	CR mimetic SO	MIN6 prolif	H9c2 protect
Cc1ccc2[nH]c(=O)c(CN(Cc3ccco3)S(=O)(=O)c3c(C)ccc4nsnc34)cc2c1	i	-5.8	-3.4	118.9	0.9	49.9*
CCOC(=O)C1C(=O)NC(SCC(=O)OC)=C(C#N)C1c1ccccc1OCC (configuration not stated)	i	-27.1	-6.5	136.2	-1.6	72.0*
OCC[C@@H]1C[C@@H](O)[C@H](O)[C@]2(CCc3ccccc3CO2)O1	.	3.2	-2.6	103.7	-3.6	1.1
Cc1ccc(NC(=S)N(CCN2CCOCC2)Cc2cc3cc4c(cc3[nH]c2=O)OCO4)cc1	i	0.2	-2.6	114.2	-1.4	9.4
CC(=O)Nc1nnc(CCS(=O)(=O)c2ccc(C)cc2)s1	.	.	22.9*	97.9	0.4	-4.7
CN(C(=O)CSc1nnc(-c2ccc(F)cc2)n1C)C1CCS(=O)(=O)C1 (configuration not stated)	.	.	10.1*	118.8	-2.3	-2.1
COc1ccc(CCn2c(Br)nc3c2c(=O)[nH]c(=O)n3C)cc1	i	14.4	-7.8	119.4	-2.5	63.9*
O=C(N/N=C/c1ccc(O)cc1O)/C(=C/c1ccccc1)CCO	i	6.9	-0.5	104.7	0.0	57.0*
N#Cc1ccccc1S(=O)(=O)N1CCN(C(=O)c2cc(=O)[nH]c3ccccc23)CC1	.	.	-1.2	121.4	-3.3	25.7
COC(=O)c1ccc(COc2ccc(/C=C(\C#N)c3nc4ccccc4[nH]3)cc2OC)o1	i	-15.6	-1.9	81.4	-5.3	70.4*
Cc1c(NC(=O)c2cccc(NC(=O)COc3ccccc3)c2)c(=O)n(-c2ccccc2)n1C	.	.	-2.2	112.5	2.6	-0.9
CN(CC1CCCO1)S(=O)(=O)c1ccc(C(=O)Nc2nc(-c3ccccn3)cs2)cc1 (configuration not stated)	i	-19.7	0.3	98.6	-6.4	90.1*
CC1(C)CC(=O)C2=C(C1)Oc1ncn3nc(-c4cccnc4)nc3c1C2c1ccccc1 (configuration not stated)	.	-9.0	.	.	.	-3.3
COC(=O)C1=NNC(C(=O)c2ccco2)C1c1ccccc1 (configuration not stated)	i	-3.1	0.5	105.3	-1.2	-2.1
CCOc1ccc(-n2cc(-c3ccccc3)c3c(=O)[nH]cnc32)cc1	i	4.7	-1.0	97.6	-0.2	-4.7
Cc1cc(NC(c2cccnc2)c2ccc3cccnc3c2O)no1 (configuration not stated)	i	-12.1	-4.5	86.6	-3.7	56.9*
O=C(NCc1ccco1)C(c1ccccc1)N(C(=O)Cc1cccs1)c1ccccc1F (configuration not stated)	i	-16.8	-2.4	78.5	-2.2	75.0*
O=C(COc1ccc(-c2nnco2)cc1)N1CCOCC1	.	.	15.0*	105.2	3.2	3.4
Cc1cccc(NC(c2ccc(O)cc2)c2ccc3ccc(C)nc3c2O)n1 (configuration not stated)	i	-10.5	-0.4	121.2	-6.0	91.7*
N#C/C(=C\c1cccn1S(=O)(=O)c1cccc([N+](=O)[O-])c1)S(=O)(=O)c1ccc(F)cc1	.	.	.	.	.	-0.5
O=C(CN1CC(=O)Oc2ccccc21)OCC(=O)c1ccc(Br)cc1	i	.	-0.6	116.4	-3.0	56.9*
Cn1c(SCC(=O)NC(=O)Nc2ccccc2)nnc1-c1ccncc1	i	-2.7	0.2	103.0	-2.3	-6.3
COc1ccc(CC2(CO)CCN(Cc3cccc(OC)c3OC)CC2)cc1	i	-30.4	14.6*	98.7	-0.8	1.0
Cc1cccn2c(=O)c3cc(C(=O)N4c5ccccc5CC4C)n(C)c3nc12 (configuration not stated)	.	3.2	-4.2	108.6	-0.6	27.6
CC(=O)c1ccc(-c2cnc3c(NC=O)cc(-c4cccc(C(=O)N(C)C)c4)cn23)cc1	.	.	.	.	.	75.9*
SMILES	HSV replic up	p-CIP stab down	V-ATPase pHluor	CR mimetic SO	MIN6 prolif	H9c2 protect
Cc1ccc(C(=O)Nc2nc(-c3ccccn3)cs2)cc1S(=O)(=O)N1CCOCC1	.	.	-4.1	113.1	-6.3	73.4*
COc1cccc(Nc2nc(-c3sc(NC(=O)c4ccco4)nc3C)cs2)c1	i	0.0	1.6	93.3	-7.7	50.0*
CN(C)c1ccc(N=C/C=C2/N(C)c3ccccc3C2(C)C)cc1	i	-15.2	8.6	.	.	-11.0
Cc1ccc2nsnc2c1S(=O)(=O)N(Cc1ccco1)Cc1cc2cccc(C)c2[nH]c1=O	i	-3.2	-3.7	76.6	-1.3	72.7*
COc1ccc(OC)c(NC(=O)COC(=O)c2c3c(nc4ccccc24)CCCC3)c1	i	0.2	2.6	120.7	-4.9	56.4*
COc1ccc(Cc2nc3ccc(C(=O)NC(C)c4cn(C)nc4C)cc3o2)cc1 (configuration not stated)	.	15.3	-2.6	111.6	2.8	-3.9
CN(C)S(=O)(=O)N1CCC(Oc2cccc(C(=O)N3CCCCCC3)c2)CC1	.	-13.8	4.9	96.0	-1.4	-3.2
N#Cc1c(N)nc2c3c(sc(=N)c2c1N)NC(=O)CC3c1ccccc1 (configuration not stated)	i	2.9	-2.3	91.7	-1.9	16.2
Fc1ccc(NC(=S)Nc2ccc3nccnc3c2)cc1	i	0.2	2.7	89.6	-3.0	62.4*
CCc1cc(Cn2nc(-c3ccccc3)cc2C(=O)NCc2ccccc2OC)on1	.	.	-8.6	105.3	-6.7	-2.6
COc1cc2c(cc1OC)C(Cc1ccc(O)c(Oc3ccc(C[C@H]4c5cc(OC)c(OC)cc5CCN4C)cc3)c1)N(C)CC2 (some centres not stated)	.	.	.	124.0	-5.7	.
CCOC(=O)C1CCCN(C(=O)CCNS(=O)(=O)c2cc(Br)cnc2N)C1 (configuration not stated)	.	1.0	-1.4	104.9	-1.3	-2.2
CCSc1nnc(NC(=O)c2cccs2)s1	i	-2.4	15.8*	85.2	-2.7	-4.5
CC(C)[C@H](NC(=O)c1ccccc1F)C(=O)OCC(=O)NC1CC1	.	.	19.5*	112.8	-2.3	-2.5
COc1cc2c(cc1OC)/C(=C/C(=O)c1ccccc1)NCC2	.	4.9	1.0	110.9	-3.1	1.4
CC(C)(C)OC(=O)C[C@H]1C/C=C\C[C@@H](CC(=O)N(CCO)Cc2ccccc2)C(=O)NC[C@@H](c2ccccc2)OC1=O	.	.	-0.4	100.4	-3.7	5.8
COc1cc(-c2cc(NC=O)c3ncc(-c4cccc(C(F)(F)F)c4)n3c2)cc(OC)c1OC	.	.	.	.	.	58.6*
Cc1[nH]c2ccccc2c1C(=O)CSc1n[nH]c(N)n1	i	4.3	13.1*	79.9	-1.4	3.0
O=C(C[C@H]1C/C=C\CC[C@H](Cc2ccc(F)cc2)C(=O)O[C@H](c2ccccc2)CNC1=O)N[C@H](CO)Cc1ccccc1	.	.	-2.0	105.6	-3.8	90.2*
Cc1cc(C)c(S(=O)(=O)N2CCN(C(=O)c3cc(=O)[nH]c4ccccc34)CC2)c(C)c1	.	.	1.3	102.0	0.0	62.7*
C=CCN1CCCC1CNC(=O)c1cc2[nH]nnc2cc1OC (configuration not stated)	.	.	15.1*	90.0	-5.0	1.2
O=C(COC(=O)C1CC2CCCC(C1)C2=O)NC1CCCCC1 (configuration not stated)	.	.	1.9	106.9	-2.2	-3.1
Cc1ccc(NS(=O)(=O)c2cc3c4c(cccc4c2)C(=O)NC3=O)cc1	i	11.5	3.9	102.1	-4.3	20.9
COc1cccc(/C=N/NC(=O)COc2cccc3cccnc23)c1O	i	-6.4	-1.3	91.3	-5.2	47.2
